Screening data (PubChem BioAssay)
EBNA-1 inh: blocks EBNA-1 binding to DNA; inhibition, % at 14.8 µM; 300,000 compounds, 0.34% hits; EBNA-1 DNA binding, fluorescence polarization; AID 1950; in the data active = inhibition above about 28%
PG9 binder: binds the HIV-1 gp120 antibody PG9; AID 624416; 360,000 compounds, 0.43% hits; inhibition, % at 6.7 µM; TR-FRET gp120-PG9 antibody binding; in the data active = inhibition above about 8.5%
p47phox inh: inhibitors of human p47phox binding; P14598; p47phox/p22phox peptide binding, fluorescence polarization, 2 h; inhibition, % at 24.7 µM; 220,000 compounds, 0.53% hits; AID 1274;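 active = inhibition above about 30%, limit read from the data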;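 also: 0% = p47phox with labelled peptide and 100% = labelled peptide alone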
Target sequence (P14598 whole entry, looked up): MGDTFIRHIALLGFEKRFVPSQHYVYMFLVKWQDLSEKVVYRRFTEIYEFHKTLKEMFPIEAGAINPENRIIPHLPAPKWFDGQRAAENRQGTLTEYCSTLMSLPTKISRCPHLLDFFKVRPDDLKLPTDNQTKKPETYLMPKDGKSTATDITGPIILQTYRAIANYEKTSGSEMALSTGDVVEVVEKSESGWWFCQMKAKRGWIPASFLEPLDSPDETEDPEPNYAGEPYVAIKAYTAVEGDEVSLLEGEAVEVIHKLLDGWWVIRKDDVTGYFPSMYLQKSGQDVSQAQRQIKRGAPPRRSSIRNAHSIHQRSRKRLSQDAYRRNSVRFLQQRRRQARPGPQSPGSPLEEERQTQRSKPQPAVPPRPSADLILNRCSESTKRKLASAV
ZTA counter: counter-screen for EBNA-1 inhibitors: inhibitors of Epstein-Barr virus ZTA | inhibition, % at 11 µM | ZTA-DNA binding, fluorescence polarization | P03206 | AID 2234 | 320,000 compounds, 0.15% hits; in the data active = inhibition above about 33%
Target sequence (P03206 whole entry, looked up): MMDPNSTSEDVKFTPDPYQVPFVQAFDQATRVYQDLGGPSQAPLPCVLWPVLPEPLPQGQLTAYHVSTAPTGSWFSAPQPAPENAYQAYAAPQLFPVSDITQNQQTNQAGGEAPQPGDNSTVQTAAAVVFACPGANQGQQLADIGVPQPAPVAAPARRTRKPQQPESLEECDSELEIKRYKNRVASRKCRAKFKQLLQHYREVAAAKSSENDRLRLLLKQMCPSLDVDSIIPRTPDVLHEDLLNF
aDG glyco up: alpha-DG glycosylation activation; Pro5-aDG cells, alpha-DG glycosylation AlphaScreen (IIH6); 0% Pro5, 100% B10-LARGE cell signal; activation, % at 10 µM; 360,000 compounds, 0.22% hits; AID 624168;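 active = activation of at least 8% versus controls, or a plate z-score of at least 8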;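 also: Pro5 are CHO cells carrying HIG-tagged alpha-DG that lacks glycosylation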
NR1D1 modulator: modulates human Rev-erb alpha binding to DNA | P20393 | Rev-erbα–FITC-DNA binding, fluorescence polarization, 90 min | activity, % at 10 µM | 370,000 compounds, 0.79% hits;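 active = activity above about 14%, limit read from the data; passing the limit was not always enough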;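 also: 0% = DMSO wells with 35 nM protein and 100% = DMSO wells with 750 nM protein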
NR1D1 mod conf: Rev-erb alpha (human) modulation, hit confirmation. shares compounds with NR1D1 modulator. 3,000 compounds, 61% hits. Rev-erb alpha FITC-DNA binding, fluorescence polarization, 90 min. AID 1259319. activation, % at 25 µM;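 active = activation at or above a set limit, or at least 3 SD above the negative control mean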;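 also: 0% = 35 nM protein with DMSO and 100% = 750 nM protein high control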
RORg counter: counter-screen for Rev-erb alpha modulators: RORgamma DNA binding; shares compounds with NR1D1 modulator; AID 1259320; IC50, µM; purified RORgamma protein-FITC-DNA binding, fluorescence polarization; 910 compounds, 8% hits;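 active = Compounds whose fitted half-maximal concentration for disrupting protein-DNA binding is below 10 micromolar; the record names Rev-erb in its text, so the target is in doubt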
Active calls of the source: *; i = inactive; . = no result shown. A selection: hits, their analogues and other compounds. The true share with any hit is near 1.9%.

SMILES	EBNA-1 inh	PG9 binder	p47phox inh	ZTA counter	aDG glyco up	NR1D1 modulator	NR1D1 mod conf	others
C[C@H]1CN(S(=O)C(C)(C)C)[C@H](CCO)/C1=C\c1ccccc1 (stereo not given in full)	.	0	.	.	0	-1	.
CCOC(=O)c1c(C)nc2c(c1-c1ccc(OC)c(OC)c1)C(=O)c1ccccc1-2	-7	2	-8	-5	0	53*	47*
COc1ccc(-n2nc(C(=O)NCC(=O)Nc3cccc(Cl)c3)c3ccccc3c2=O)cc1	-6	1	.	16	0	82*	39*	RORg counter=>40
O=C(CSc1nc(C2CC2)nc2sc3c(c12)CCCC3)NCc1ccco1	7	0	-6	-8	0	27*	11
CC(C)c1ccc(NC(=O)CSc2nc(-c3ccccc3F)nc3nc[nH]c23)cc1	-2	-2	-24	10	0	34*	18*
COc1ccc(-c2oc3ccc(-c4cc(OC)c(OC)c(OC)c4)cc3c2C(=O)c2ccc(OC)nc2)cc1	-9	1	.	-1	0	22*	3
CSc1nc(C)c2c(n1)N(c1ccc(C(F)(F)F)cc1)CC2	2	-1	-4	12	0	23*	1
NNc1nc2c(-c3cccc(C(F)(F)F)c3)nnn2c2ccccc12	.	-1	.	.	0	1	.
Cc1ccc(S(=O)(=O)c2nnn3c2nc(Nc2cccc(C)c2)c2ccccc23)cc1	4	0	-1	4	0	29*	14
O=c1[nH]c(=S)c2[nH]c(=S)n(-c3ccccc3)c2[nH]1	.	-3	.	.	0	15*	0
COc1ccc(C(C(=O)N(C)C2CCCC2)N(Cc2ccc(F)cc2)C(=O)c2sccc2Cl)cc1OC (stereo not given)	.	.	.	.	.	-7	.
OC(c1ccccc1)(c1ccccc1)C1CCN(CCCNc2ccc(Cl)cc2Cl)CC1	.	.	.	.	.	5	.
O=C1/C(=C\c2cc(Cl)c(O)c(Cl)c2)SC(=S)N1Cc1ccccc1	.	2	.	.	0	67*	51*	RORg counter=i
CN(C)c1ccc(/C=C(\C#N)C(=O)OCC(=O)N(C)C2CCS(=O)(=O)C2)cc1 (stereo not given)	.	-7	.	-12	0	20*	16*
COc1ccc(C)c2sc(=NC(=O)c3ccc(C(C)=O)cc3)n(C)c12	7	1	-1	-2	0	5	.
CN1C(=O)/C(=C/C=C2\SCCN2C)N(C)C1=S	.	-37	-6	.	0	51*	22*
O=C(N(c1ccccc1)c1ccccc1)N(c1ccccc1)c1ccccc1	-5	2	-15	-14	0	3	.
CNC(=O)c1sc2nc(-c3ccc(OC)cc3)cn2c1C	6	-2	-11	3	0	3	.
COc1ccccc1CNC(=O)Nc1cccs1	5	1	-23	-4	0	1	.
Cc1ccc2nc(SCc3ccccc3)c(C=O)c(=O)n2c1	15	2	-13	0	0	42*	30*
CC(C)C(=O)N1CCN(c2ccccc2NC(=S)NC(=O)Cc2ccccc2)CC1	3	0	.	-13	0	17*	2
O=C(CSc1ccccc1)Nc1nccs1	12	1	-9	-8	0	-2	.
Cn1nnnc1SCC(=O)NCc1ccc2c(c1)OCO2	4	2	2	2	0	8	.
Cc1ccc(C)c(NC(=O)CN(C)C(=O)c2ccc(-c3cccc(C(F)(F)F)c3)o2)c1	2	6	.	11	0	22*	23*
CC(=O)NC(c1ccc(F)c(F)c1)c1nc(-c2ccc(F)c(Cl)c2)cs1 (stereo not given)	.	0	.	.	0	42*	-5
SMILES	EBNA-1 inh	PG9 binder	p47phox inh	ZTA counter	aDG glyco up	NR1D1 modulator	NR1D1 mod conf	others
C[C@H]1[C@@H](OC(=O)NCCc2ccccc2)CC[C@@]23CCCN2C(=O)CCC[C@@H]13	.	.	.	.	.	-2	.
COC(=O)c1ccccc1NC(=O)c1cc2ncc(Br)cn2n1	6	0	-6	12	0	23*	2
COc1ccc2sc(N(CCCN(C)C)C(=O)c3ccc(S(=O)(=O)N4CCCc5ccccc54)cc3)nc2c1	-16	1	.	-17	2	-6	.
COC(=O)c1sc2nc3c(cc2c1N)C(=O)CC(C)(C)C3	-11	-2	-10	-17	0	70*	44*	RORg counter=>40
CCCCOCCCNC(=O)C[C@@H]1C(=O)N2CCCC3=C2[C@@]1(C(=O)OC)CCCC3	.	.	.	.	.	2	.
COc1ccc(-c2c(-c3ccc(OC)c(F)c3)c3ccccc3n2C)cc1	.	-2	.	.	0	3	.
O=C(c1ccccc1)c1nn(-c2ccc(Cl)cc2)cc1C(=O)c1cc2ccccc2oc1=O	-13	-1	-14	-26	1	34*	-8
O=C(Nc1cccnc1)c1cccc(-c2cc3ccccc3oc2=O)c1	6	3	1	4	0	0	.
N#CCCn1cc(/C=C(\C#N)c2nc3ccccc3s2)c(-c2ccc(F)cc2)n1	-25	-2	-25	-7	0	45*	35*
O=C(Cc1ccc(Cl)c(Cl)c1)Nc1ccc(S(=O)(=O)Nc2ccon2)cc1	.	.	.	.	.	-4	.
COc1ccc(OC)c(NC(=O)c2cc3oc4ccccc4c3cc2O)c1	14	1	-10	-17	0	41*	15
CC1CCCCC1N(C(=O)c1cc(C2CC2)on1)C1CCCCCC1 (stereo not given)	.	.	.	.	.	5	.
NC(=O)OC[C@@H]1[C@H](NC(=O)/C(=N\OCC(=O)O)c2csc(N)n2)C(=O)N1S(=O)(=O)O	.	.	.	.	.	-1	.
c1ccc(-c2nc(N3CCOCC3)cc(N3CCOCC3)n2)cc1	6	0	-11	-4	0	1	.
Cc1cccc(N=Cc2[nH]c3ccc(Br)c(Cl)c3c2O)c1	-17	-2	-30	7	6	-7	.
COc1ccc2c(c1)-c1c(ssc1=S)C(C)(C)N2C(=O)CSC1=NCCS1	-3	0	-6	4	0	21*	30*
CN(CCOC(=O)/C=C/c1ccccc1)C(C)(C)C	13	-1	5	6	0	1	.
O=C(COC(=O)c1sc2cc(F)ccc2c1Cl)Nc1ncc(Cl)cc1Cl	6	-2	-32	-9	0	64*	37*	RORg counter=>40
CCN(CC)C(=O)CSc1nnc2nnc3cc(OC)ccc3n12	5	-1	8	3	1	21*	10
O=S(=O)(CC1NCc2ccccc21)NC1CCCC1 (stereo not given)	.	.	.	.	.	4	.
